The record followed here is PubChem BioAssay.

Calls of active or inactive are those of the source.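 The calls were made as follows, unless noted: active = mean z-score across replicates of 1.96 or higher in either the MELAS or the Rieske mutant cell line; inactive = the rest.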 Where a SMILES comes first, the peptide text is derived from it. Bridges are numbered along the chain shown (N, C = ends). [ ]: non-standard residue; d: D form. The star is where a group is joined. Heptanoyl(5-Me) = CCC(C)CCCC(=O)*; Dab = NCC[C@H](N)C(=O)O

The subject of one assay is Hepatitis C virus NS3 helicase. In words: HCV NS3 helicase inhibitors, primary screen, biochemical, fluorescence polarization, LOPAC1280 library (AID 687035; in the data active = inhibition above about 37%). Particulars: Purified HCV NS3 helicase, Cy5-dT15 ssDNA binding fluorescence polarization; stronger effect = higher value; concentration not given here.
On to `CN(C)C(=O)N=NC(=O)N(C)C`, for which the inhibition was -4% (inactive). For `N#CC(=C(\N)Sc1ccccc1N)/C(C#N)=C(/N)Sc1ccccc1N`, the inhibition was -1% (inactive). Regarding `CCOC([O-])=Nc1c[n+](N2CCOCC2)no1`, the inhibition was -3% (inactive).

Tested on in the next assay: not listed separately
In words: Cy5 fluorescence quenching or enhancement artefacts, artefact control for HCV NS3 helicase inhibitor project, biochemical, LOPAC1280 (AID 687037; call rule not given here). Particulars: Cy5-DNA-NS3h complex fluorescence interference counterscreen.
For the compound `CN(C)C(=O)N=NC(=O)N(C)C`, the fluorescence ratio (interference) was 1 (inactive).

Turning to `N#CC(=C(\N)Sc1ccccc1N)/C(C#N)=C(/N)Sc1ccccc1N`, the fluorescence ratio (interference) is 1 (inactive). On the same count and under the same terms, to `CCOC([O-])=Nc1c[n+](N2CCOCC2)no1` belongs 1 (inactive).

Tested on in the next assay: not listed separately
The assay is described as follows: phospholipid biosynthesis inhibitors in animal cells, primary screen, cell-based, LOPAC library, screen 4 (AID 1347384; call rule not given here). The settings on record: phospholipid biosynthesis inhibition screen, at 10 µM.
Regarding `CN(C)C(=O)N=NC(=O)N(C)C`, the outcome was inactive. With `N#CC(=C(\N)Sc1ccccc1N)/C(C#N)=C(/N)Sc1ccccc1N`, the compound was called inactive. Regarding `C[N+]1(C)CCC(OC(=O)C(c2ccccc2)c2ccccc2)CC1`, the compound was classed as inactive. On to `CC(=O)O[C@H]1CC2(C)[C@@H](C[C@@H](O)[C@H]3[C@@]4(C)CC[C@@H](O)[C@@H](C)[C@@H]4CC[C@@]32C)/C1=C(/CCC=C(C)C)C(=O)O` (stereo not given in full), for which the compound was classed as inactive. For `C[C@@H]1CCN(C(=O)C(CCCN=C(N)N)NS(=O)(=O)c2cccc3c2NC[C@H](C)C3)C(C(=O)O)C1` (stereo not given in full), the compound was called inactive. Consider `NC(=S)c1ccc[n+]([C@@H]2O[C@@H](COP(=O)(O)OP(=O)(O)OC[C@H]3O[C@@H](n4cnc5c(N)ncnc54)C(OP(=O)(O)O)[C@H]3O)C(O)C2O)c1` (stereo not given in full), for which the result was inactive.

Regarding `CCOC([O-])=Nc1c[n+](N2CCOCC2)no1`, the compound was classed as inactive. Consider `CC1=NN(c2cccc(C(=O)O)c2)C(=O)/C1=C\c1ccc(-c2ccc(Cl)c(C(=O)O)c2)o1`, for which the call was inactive.

Tested on in a further assay: not listed separately
In words: survival rescue of mitochondrial mutant cells in low glucose, primary screen, MELAS cybrids, Rieske KO mouse fibroblasts, CellTiter-Glo (AID 1508586).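 Also: z relative to plate mean and SD of compound and empty wells.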 The settings on record: MELAS cybrid survival, CellTiter-Glo 48 h, stronger effect = higher value.
For `C=CCn1nc(C(=O)N2CCCC2)c2c1CCC(NCc1ccccc1OC(F)(F)F)C2` (stereo not given), the z-score was 0.124 (inactive).

For `C=Cc1c(C)c2cc3nc(cc4[nH]c(cc5nc(cc1[nH]2)C(C)=C5CCC(=O)O)c(CCC(=O)OC)c4C)[C@@]1(C)C3=CC=C(C(=O)OC)C1C(=O)OC` (stereo not given in full), the z-score was 1.85 (inactive).

Turning to `N[C@@H](C(=O)N[C@@H]1C(=O)N2C(C(=O)O)=C(Cl)CC[C@H]12)c1ccccc1`, the z-score was 0.0513 (inactive). Take `CCC(C)CCCC(=O)N[C@@H](CCN)C(=O)N[C@H](C(=O)N[C@@H](CCN)C(=O)N[C@H]1CCNC(=O)[C@H]([C@@H](C)O)NC(=O)[C@H](CCN)NC(=O)[C@H](CCN)NC(=O)[C@H](CC(C)C)NC(=O)[C@@H](CC(C)C)NC(=O)[C@H](CCN)NC1=O)[C@@H](C)O` (stereo partly drawn) ({Heptanoyl(5-Me)}-[Dab]T[Dab][Dab][Dab][dL]L[Dab][Dab]T; lactam 4-C): the z-score is -0.0594 (inactive). The same measure, in the same setting: to `C[C@H](Cc1cc2c(c(C(N)=O)c1)N(CCCO)CC2)NCCOc1ccccc1OCC(F)(F)F` belongs -0.477 (inactive); to `Cc1cc(-c2cc3c(n(C)c2=O)CCN(Cc2ccc(Sc4nncn4C)o2)C3)ccc1F`, -0.56 (inactive).

For the compound `Nc1nc(NC2CC2)c2ncn([C@H]3C=C[C@@H](CO)C3)c2n1`, the z-score is 1.09 (inactive). As to `CC(=O)[C@@]12OC(C)(c3ccccc3)O[C@@H]1C[C@H]1[C@@H]3CCC4=CC(=O)CC[C@]4(C)[C@H]3CC[C@@]12C` (stereo not given in full), the z-score is 0.905 (inactive). Same read-out and setting: to `CC=C(C)C(=O)O[C@H]1[C@H](OC(C)=O)C2(CO)C(CC1(C)C)C1=CCC3C4(C)CCC(OC5O[C@H](C(=O)O)[C@@H](O[C@@H]6O[C@H](CO)[C@@H](O)[C@H](O)[C@H]6O)[C@H](O)[C@H]5O[C@@H]5O[C@H](CO)C(O)[C@H](O)[C@H]5O)[C@](C)(CO)C4CCC3(C)[C@]1(C)C[C@H]2O` (stereo not given in full) belongs 0.702; to `CNCC[C@@H](Oc1cccc2ccccc12)c1cccs1`, -0.177 (inactive). Turning to `COc1c(O[C@@H]2O[C@H](CO)[C@@H](O)[C@H](O)[C@H]2O)cc2c(c1OC)-c1ccc(SC)c(=O)cc1[C@@H](NC(C)=O)CC2`, the z-score was 0.122 (inactive). For `CC(C)CC(NP(=O)(O)OC1OC(C)C(O)C(O)C1O)C(=O)NC(Cc1c[nH]c2ccccc12)C(=O)O` (stereo not given), the z-score was -0.408 (inactive).

Regarding `O=C(NCCN1CCOCC1)c1cc(-c2ccccc2)cc(S(=O)(=O)N2CCSCC2)c1`, the z-score is -0.0926 (inactive).

On to `COc1cccc2c1C(=O)c1c(O)c3c(c(O)c1C2=O)C[C@@](O)(C(=O)CO)C[C@@H]3O[C@@H]1C[C@H](N)[C@@H](O)[C@H](C)O1`, for which the z-score is 6.67 (active). In the case of `N[C@@H]1CCCCN(c2c(F)cc3c(=O)c(C(=O)O)cn(C4CC4)c3c2Cl)C1`, the z-score was 0.702 (inactive).

In the case of `COc1cc(Br)c(C[N+]2(CCOCCC3CC[C@H]4C[C@@H]3C4(C)C)CCOCC2)cc1OC` (stereo not given in full), the z-score was -1.55 (inactive).
